# Assays:
# Experiment in all cases: DAPPL (digital affinity profiling via proximity ligation, sequencing); 10 mM Tris-HCl pH 7.5, 50 mM NaCl, 1 mM DTT, 4% glycerol, room temperature, 30 min; GST-TFs on glutathione beads, 16-mer random dsDNA library, 0.1% formaldehyde crosslink after washing; high values mean tight binding
# Conditions in all cases: protein: recombinant; tags: N-terminal GST; dsDNA, one strand shown
# FLI1 = molecular target: T1, FLI1 (Homo sapiens, UniProt Q01543 1-452)
# T1 sequence: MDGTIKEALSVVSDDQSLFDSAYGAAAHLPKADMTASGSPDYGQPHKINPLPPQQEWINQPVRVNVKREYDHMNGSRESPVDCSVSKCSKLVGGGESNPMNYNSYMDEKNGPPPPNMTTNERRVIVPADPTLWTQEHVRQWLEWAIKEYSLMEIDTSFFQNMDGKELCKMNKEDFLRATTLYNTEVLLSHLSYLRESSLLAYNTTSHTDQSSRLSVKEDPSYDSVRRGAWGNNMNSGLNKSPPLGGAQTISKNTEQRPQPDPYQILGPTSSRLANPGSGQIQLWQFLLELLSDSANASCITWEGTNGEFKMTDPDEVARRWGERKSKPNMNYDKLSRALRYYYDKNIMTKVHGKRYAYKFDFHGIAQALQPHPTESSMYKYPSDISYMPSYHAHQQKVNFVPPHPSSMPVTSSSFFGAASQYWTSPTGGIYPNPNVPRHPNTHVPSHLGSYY
# In short: (§1)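 After expression in yeast as GST fusions, human transcription factors were bound to glutathione beads, DNA-barcoded and mixed with a tag-only sample. The pools were incubated with 200 nmole of a 16-mer random double-stranded DNA library in Tris/NaCl/DTT/glycerol buffer (30 min, room temperature), washed and crosslinked with 0.1% formaldehyde. Proximity ligation with BsaI/T4 ligase ran for 1 h at 37 °C, before PCR amplification and sequencing on an Illumina NextSeq500. Binding signal is a hexamer's read frequency for a factor divided by its frequency for the tag-only sample.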
# ELK1 = molecular target: T2, ELK1 (Homo sapiens, UniProt P19419 1-428)
# T2 sequence: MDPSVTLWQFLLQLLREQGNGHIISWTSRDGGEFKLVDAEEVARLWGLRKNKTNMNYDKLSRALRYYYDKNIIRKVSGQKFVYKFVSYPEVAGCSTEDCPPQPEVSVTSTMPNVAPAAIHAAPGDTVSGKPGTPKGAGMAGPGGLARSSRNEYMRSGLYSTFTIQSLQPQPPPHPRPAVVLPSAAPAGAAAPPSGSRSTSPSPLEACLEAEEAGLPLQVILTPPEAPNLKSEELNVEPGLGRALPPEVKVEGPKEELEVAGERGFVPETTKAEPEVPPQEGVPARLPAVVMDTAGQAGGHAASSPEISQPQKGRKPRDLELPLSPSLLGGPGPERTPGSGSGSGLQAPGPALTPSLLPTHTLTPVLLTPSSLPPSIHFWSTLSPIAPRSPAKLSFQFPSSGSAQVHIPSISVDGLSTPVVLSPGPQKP
# In short: as §1
# GABPA = molecular target: T3, GABPA (Homo sapiens, UniProt Q06546 1-454)
# T3 sequence: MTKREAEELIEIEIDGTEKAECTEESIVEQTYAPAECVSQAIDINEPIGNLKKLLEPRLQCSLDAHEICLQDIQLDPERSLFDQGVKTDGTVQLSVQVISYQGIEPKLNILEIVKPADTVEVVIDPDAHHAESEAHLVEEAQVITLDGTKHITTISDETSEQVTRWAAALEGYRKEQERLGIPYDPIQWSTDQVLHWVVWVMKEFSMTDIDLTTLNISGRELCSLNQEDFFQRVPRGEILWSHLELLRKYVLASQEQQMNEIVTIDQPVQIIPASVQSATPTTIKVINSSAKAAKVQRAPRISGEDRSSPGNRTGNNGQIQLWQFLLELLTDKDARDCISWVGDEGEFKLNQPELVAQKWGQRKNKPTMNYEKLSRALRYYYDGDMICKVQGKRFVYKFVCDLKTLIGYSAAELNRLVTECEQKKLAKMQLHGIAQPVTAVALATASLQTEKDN
# In short: as §1
# ELF1 = ELF1 (Homo sapiens, UniProt P32519 1-619)
# Sequence of ELF1 (P32519 whole entry): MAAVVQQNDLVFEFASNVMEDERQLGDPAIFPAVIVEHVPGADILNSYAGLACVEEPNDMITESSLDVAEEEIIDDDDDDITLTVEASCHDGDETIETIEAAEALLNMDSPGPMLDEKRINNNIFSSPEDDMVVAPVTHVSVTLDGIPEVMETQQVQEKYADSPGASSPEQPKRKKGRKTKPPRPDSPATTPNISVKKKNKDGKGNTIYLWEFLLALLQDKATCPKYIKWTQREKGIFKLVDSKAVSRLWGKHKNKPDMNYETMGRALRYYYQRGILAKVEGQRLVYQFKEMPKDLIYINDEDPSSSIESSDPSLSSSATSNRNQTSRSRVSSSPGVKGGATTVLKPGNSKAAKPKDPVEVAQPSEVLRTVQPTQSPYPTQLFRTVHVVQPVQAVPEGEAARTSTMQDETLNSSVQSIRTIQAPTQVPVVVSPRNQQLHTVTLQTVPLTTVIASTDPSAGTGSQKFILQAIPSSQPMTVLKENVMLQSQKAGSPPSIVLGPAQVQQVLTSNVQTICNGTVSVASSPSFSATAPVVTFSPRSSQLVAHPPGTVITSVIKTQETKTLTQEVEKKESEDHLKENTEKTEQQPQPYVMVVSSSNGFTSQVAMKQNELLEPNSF
# In short: as §1
# EHF = molecular target: T4, EHF (Homo sapiens, UniProt Q9NZC4 1-300)
# T4 sequence: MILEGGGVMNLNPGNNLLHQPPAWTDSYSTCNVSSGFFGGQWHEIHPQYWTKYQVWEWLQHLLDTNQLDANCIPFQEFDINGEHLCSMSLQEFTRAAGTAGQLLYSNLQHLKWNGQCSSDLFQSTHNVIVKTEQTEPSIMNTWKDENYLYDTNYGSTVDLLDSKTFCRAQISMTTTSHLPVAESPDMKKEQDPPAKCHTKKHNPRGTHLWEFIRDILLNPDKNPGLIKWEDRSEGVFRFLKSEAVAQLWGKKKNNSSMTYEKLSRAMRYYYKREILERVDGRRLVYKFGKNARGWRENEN
# In short: as §1
# SPI1 = SPI1 (Homo sapiens, UniProt P17947 1-270)
# In short: as §1
# SPIB = SPIB (Homo sapiens, UniProt Q01892 1-262)
# Sequence of SPIB (Q01892 whole entry): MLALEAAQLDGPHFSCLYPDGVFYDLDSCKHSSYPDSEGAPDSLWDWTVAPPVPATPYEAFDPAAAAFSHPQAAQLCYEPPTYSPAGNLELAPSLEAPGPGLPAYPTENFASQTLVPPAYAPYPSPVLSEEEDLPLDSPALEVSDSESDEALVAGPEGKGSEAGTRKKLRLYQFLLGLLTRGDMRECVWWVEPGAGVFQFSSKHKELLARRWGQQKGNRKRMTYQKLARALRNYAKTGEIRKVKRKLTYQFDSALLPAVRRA
# In short: as §1
# ELK3 = molecular target: T5, ELK3 (Homo sapiens, UniProt P41970 1-407)
# T5 sequence: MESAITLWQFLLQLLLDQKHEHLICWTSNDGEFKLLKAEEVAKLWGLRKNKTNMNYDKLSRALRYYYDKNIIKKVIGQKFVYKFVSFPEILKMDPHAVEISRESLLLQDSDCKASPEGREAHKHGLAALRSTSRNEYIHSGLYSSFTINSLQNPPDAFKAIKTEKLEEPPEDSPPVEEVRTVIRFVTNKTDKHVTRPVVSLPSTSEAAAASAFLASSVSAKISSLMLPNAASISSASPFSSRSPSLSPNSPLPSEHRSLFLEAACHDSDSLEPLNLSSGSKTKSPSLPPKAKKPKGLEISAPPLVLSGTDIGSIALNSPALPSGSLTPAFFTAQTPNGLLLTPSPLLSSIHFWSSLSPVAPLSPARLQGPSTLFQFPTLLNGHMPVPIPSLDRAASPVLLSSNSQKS
# In short: as §1
# FEV = molecular target: T6, FEV (Homo sapiens, UniProt Q99581 1-238)
# T6 sequence: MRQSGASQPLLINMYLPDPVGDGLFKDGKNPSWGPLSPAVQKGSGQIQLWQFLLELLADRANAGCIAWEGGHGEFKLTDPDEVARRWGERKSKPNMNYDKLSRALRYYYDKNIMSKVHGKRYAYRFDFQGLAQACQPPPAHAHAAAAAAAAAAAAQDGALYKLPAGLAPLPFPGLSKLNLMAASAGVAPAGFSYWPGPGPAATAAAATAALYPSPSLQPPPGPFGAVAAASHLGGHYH
# In short: as §1
# ETV5 = ETV5 (Homo sapiens, UniProt P41161 1-510)
# Sequence of ETV5 (P41161 whole entry): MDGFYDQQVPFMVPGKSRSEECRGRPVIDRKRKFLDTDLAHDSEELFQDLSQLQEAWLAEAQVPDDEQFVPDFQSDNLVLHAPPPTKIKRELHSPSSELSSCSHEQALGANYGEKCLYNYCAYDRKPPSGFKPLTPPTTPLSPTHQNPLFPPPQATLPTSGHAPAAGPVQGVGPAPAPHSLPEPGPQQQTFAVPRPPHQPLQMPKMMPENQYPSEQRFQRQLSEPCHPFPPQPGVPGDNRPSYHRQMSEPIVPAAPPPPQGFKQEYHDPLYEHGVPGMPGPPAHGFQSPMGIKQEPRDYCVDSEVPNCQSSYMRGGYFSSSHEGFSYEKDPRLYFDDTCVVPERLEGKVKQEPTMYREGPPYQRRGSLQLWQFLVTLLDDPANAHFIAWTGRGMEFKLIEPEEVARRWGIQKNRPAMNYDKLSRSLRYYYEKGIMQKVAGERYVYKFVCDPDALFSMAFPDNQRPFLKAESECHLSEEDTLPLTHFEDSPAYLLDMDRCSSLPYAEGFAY
# In short: as §1
# SPIC = molecular target: T7, SPIC (Homo sapiens, UniProt Q8N5J4 1-248)
# T7 sequence: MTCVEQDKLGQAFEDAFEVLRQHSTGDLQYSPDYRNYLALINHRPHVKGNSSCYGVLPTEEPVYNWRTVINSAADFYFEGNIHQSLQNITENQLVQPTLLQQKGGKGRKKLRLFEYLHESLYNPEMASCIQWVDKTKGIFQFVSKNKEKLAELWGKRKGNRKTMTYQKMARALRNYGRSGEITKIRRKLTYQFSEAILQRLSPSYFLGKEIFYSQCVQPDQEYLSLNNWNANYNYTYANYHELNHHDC
# In short: as §1
# ELF4 = ELF4 (Homo sapiens, UniProt Q99607 1-663)
# Sequence of ELF4 (Q99607 whole entry): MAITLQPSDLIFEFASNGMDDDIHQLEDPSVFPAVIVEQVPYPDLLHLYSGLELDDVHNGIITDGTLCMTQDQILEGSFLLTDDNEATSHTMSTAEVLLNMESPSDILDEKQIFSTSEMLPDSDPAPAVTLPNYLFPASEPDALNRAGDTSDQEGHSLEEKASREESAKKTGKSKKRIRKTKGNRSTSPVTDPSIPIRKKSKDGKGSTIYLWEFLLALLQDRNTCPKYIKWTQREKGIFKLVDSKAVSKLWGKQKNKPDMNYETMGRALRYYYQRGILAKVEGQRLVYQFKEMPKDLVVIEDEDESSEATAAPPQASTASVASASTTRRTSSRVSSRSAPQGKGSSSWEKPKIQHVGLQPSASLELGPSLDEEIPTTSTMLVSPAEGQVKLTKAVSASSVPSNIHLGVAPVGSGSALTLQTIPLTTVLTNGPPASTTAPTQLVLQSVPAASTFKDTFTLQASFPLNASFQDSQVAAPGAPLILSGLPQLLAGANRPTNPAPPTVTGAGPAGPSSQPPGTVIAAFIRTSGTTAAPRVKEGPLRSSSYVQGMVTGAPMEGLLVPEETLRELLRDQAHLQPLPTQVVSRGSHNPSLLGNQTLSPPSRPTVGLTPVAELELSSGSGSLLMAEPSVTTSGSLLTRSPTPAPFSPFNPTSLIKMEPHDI
# In short: as §1
# ETV1 = ETV1 (Homo sapiens, UniProt P50549 1-477)
# Sequence of ETV1 (P50549 whole entry): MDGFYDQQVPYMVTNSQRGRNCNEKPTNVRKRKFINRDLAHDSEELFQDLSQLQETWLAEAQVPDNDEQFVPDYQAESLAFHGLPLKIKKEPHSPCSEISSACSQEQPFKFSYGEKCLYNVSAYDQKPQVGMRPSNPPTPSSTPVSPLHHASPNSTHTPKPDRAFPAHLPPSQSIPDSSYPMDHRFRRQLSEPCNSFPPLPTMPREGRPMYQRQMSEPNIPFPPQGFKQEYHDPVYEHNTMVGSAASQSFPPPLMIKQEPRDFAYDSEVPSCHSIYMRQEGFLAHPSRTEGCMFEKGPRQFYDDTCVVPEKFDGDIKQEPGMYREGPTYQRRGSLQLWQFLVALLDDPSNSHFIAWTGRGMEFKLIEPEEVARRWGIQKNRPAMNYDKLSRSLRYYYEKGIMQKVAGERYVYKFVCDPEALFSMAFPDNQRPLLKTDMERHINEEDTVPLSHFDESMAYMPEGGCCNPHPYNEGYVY
# In short: as §1
# ERF = molecular target: T8, ERF (Homo sapiens, UniProt P50548 1-548)
# T8 sequence: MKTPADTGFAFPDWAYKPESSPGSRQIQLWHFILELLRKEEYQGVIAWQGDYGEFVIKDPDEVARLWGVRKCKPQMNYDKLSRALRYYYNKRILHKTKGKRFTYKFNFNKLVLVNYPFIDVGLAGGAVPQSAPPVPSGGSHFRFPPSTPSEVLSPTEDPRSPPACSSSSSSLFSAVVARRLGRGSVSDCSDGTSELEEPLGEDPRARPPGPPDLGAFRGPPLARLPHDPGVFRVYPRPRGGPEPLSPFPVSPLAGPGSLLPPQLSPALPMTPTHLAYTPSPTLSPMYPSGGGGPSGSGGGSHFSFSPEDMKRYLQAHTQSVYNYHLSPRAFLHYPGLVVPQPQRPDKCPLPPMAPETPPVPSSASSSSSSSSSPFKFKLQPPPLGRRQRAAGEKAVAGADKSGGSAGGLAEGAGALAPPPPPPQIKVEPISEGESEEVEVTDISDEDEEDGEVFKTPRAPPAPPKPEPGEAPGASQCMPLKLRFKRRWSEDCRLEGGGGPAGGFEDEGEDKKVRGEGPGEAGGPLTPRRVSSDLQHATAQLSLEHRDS
# In short: as §1
# ETV3L = molecular target: T9, ETV3L (Homo sapiens, UniProt Q6ZN32 1-361)
# T9 sequence: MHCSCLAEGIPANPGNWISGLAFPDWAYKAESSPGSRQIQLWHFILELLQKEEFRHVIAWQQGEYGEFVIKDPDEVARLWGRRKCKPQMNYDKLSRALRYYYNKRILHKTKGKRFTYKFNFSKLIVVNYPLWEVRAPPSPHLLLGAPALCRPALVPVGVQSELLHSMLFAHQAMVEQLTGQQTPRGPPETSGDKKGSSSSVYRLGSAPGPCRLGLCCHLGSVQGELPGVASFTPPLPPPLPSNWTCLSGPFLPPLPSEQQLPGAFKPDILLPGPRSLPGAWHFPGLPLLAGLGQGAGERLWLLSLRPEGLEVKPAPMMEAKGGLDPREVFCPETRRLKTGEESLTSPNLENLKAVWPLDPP
# In short: as §1
# ETS2 = molecular target: T10, ETS2 (Homo sapiens, UniProt P15036 1-469)
# T10 sequence: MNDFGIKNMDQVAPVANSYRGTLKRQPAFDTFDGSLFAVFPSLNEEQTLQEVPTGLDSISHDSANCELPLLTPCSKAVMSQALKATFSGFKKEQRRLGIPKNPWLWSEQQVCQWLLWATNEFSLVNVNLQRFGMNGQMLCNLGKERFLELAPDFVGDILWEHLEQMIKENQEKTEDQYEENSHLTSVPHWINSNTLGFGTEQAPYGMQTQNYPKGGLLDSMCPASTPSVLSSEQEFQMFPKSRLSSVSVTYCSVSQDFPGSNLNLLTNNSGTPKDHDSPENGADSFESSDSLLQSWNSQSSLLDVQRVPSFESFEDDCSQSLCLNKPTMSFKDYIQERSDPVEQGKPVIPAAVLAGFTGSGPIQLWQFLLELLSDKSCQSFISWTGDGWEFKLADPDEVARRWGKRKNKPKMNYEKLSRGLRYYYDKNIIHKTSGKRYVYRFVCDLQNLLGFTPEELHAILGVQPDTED
# In short: as §1
# SPDEF = molecular target: T11, SPDEF (Homo sapiens, UniProt O95238 1-335)
# T11 sequence: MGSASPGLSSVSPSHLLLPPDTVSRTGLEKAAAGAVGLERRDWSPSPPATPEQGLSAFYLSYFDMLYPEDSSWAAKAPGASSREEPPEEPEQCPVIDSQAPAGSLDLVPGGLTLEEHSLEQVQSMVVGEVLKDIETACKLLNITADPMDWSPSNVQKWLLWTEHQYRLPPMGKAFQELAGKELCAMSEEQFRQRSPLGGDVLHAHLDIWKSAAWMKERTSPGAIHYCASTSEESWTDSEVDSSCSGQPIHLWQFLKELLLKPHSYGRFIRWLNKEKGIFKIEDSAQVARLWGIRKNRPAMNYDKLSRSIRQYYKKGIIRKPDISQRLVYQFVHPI
# In short: as §1
# ETV3 = molecular target: T12, ETV3 (Homo sapiens, UniProt P41162-2 1-143)
# T12 sequence: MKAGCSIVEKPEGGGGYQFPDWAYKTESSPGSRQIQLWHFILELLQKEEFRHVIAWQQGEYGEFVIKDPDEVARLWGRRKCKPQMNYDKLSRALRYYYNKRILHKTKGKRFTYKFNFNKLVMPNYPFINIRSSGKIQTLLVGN
# In short: as §1
# ETV6 = ETV6 (Homo sapiens, UniProt P41212 1-452)
# Sequence of ETV6 (P41212 whole entry): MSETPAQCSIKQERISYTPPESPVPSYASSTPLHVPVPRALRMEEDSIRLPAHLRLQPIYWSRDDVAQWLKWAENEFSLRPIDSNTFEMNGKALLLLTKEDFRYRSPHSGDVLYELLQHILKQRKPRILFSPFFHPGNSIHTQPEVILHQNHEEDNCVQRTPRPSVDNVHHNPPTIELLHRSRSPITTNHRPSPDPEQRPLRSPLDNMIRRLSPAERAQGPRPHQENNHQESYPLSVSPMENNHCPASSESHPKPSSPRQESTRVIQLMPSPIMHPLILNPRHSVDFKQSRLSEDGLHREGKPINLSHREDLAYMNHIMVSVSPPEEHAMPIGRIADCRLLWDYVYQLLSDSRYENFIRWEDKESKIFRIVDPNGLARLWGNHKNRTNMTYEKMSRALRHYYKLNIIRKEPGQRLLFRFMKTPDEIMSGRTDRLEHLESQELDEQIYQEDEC
# In short: as §1
sequence,measurement,setting,value
TGCTGC,binding signal,FLI1,"1.15 fold enrichment (6-mer frequency, TF over GST control)"
same,binding signal,ELK1,"1.15 fold enrichment (6-mer frequency, TF over GST control)"
same,binding signal,GABPA,"1.16 fold enrichment (6-mer frequency, TF over GST control)"
same,binding signal,ELF1,"1.21 fold enrichment (6-mer frequency, TF over GST control)"
same,binding signal,EHF,"1.3 fold enrichment (6-mer frequency, TF over GST control)"
same,binding signal,SPI1,"1.11 fold enrichment (6-mer frequency, TF over GST control)"
same,binding signal,SPIB,"1.07 fold enrichment (6-mer frequency, TF over GST control)"
same,binding signal,ELK3,"1.08 fold enrichment (6-mer frequency, TF over GST control)"
same,binding signal,FEV,"1.15 fold enrichment (6-mer frequency, TF over GST control)"
same,binding signal,ETV5,"1.17 fold enrichment (6-mer frequency, TF over GST control)"
same,binding signal,SPIC,"1.3 fold enrichment (6-mer frequency, TF over GST control)"
same,binding signal,ELF4,"1.16 fold enrichment (6-mer frequency, TF over GST control)"
same,binding signal,ETV1,"1.13 fold enrichment (6-mer frequency, TF over GST control)"
same,binding signal,ERF,"1.07 fold enrichment (6-mer frequency, TF over GST control)"
same,binding signal,ETV3L,"1.34 fold enrichment (6-mer frequency, TF over GST control)"
same,binding signal,ETS2,"1.15 fold enrichment (6-mer frequency, TF over GST control)"
same,binding signal,SPDEF,"1.05 fold enrichment (6-mer frequency, TF over GST control)"
same,binding signal,ETV3,"1.23 fold enrichment (6-mer frequency, TF over GST control)"
same,binding signal,ETV6,"1.1 fold enrichment (6-mer frequency, TF over GST control)"

# Source: publication PMC7862700, “An all-to-all approach to the identification of sequence-specific readers for epigenetic DNA modifications on cytosine”
